Source: PubChem BioAssay (Tox21)
A number with no mark means an inactive call. Records with an inconclusive call do not appear. A call without a number means that no potency is given here. Active and inactive are the calls of the source. Unless noted, calls follow the shape of the dose curve; as a rule, active = well fitted curve in the direction sought with a large enough effect in the repeat runs; inconclusive = weak or mixed curves; inactive = flat fitted curve, though single readings scatter.

Tests used:
[1] = qHTS assay to test for compound auto fluorescence at 535 nm (green) in HEK293 cells (AID 720680)
[2] = qHTS assay to test for compound auto fluorescence at 460 nm (blue) in HEK293 cell free culture (AID 720681)
Method in brief: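 Compounds were added to cell-free DMEM with 10% FBS and fluorescence read directly. The blue channel used 405 nm excitation and 460 nm emission, with triamterene as the reference fluorophore.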

[3] = qHTS assay to test for compound auto fluorescence at 535 nm (green) in HEK293 cell free culture (AID 720682)
Method in brief: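 Cell-free medium (DMEM, 10% FBS) receives compound or DMSO by pintool. Plate read directly at Ex 485/Em 535 nm. Signal converted to fluorescein equivalency.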

[4] = qHTS assay to test for compound auto fluorescence at 590 nm (red) in HepG2 cell free culture (AID 720684)
Method in brief: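 Rose Bengal sodium served as the reference for red signal. Test compounds were dispensed into serum-containing MEM (10% FBS) without cells, and plates were read at 540/590 nm.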

[5] = qHTS assay to test for compound auto fluorescence at 460 nm (blue) in HepG2 cell free culture (AID 720685)
Method in brief: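 Cell-free plates of MEM plus 10% FBS received 23 nL compound or DMSO vehicle; blue-channel (405/460 nm) intensity scored against triamterene as reference fluorophore.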

[6] = qHTS assay to test for compound auto fluorescence at 535 nm (green) in HepG2 cell free culture (AID 720686)
[7] = qHTS assay to test for compound auto fluorescence at 460 nm (blue) in HepG2 cells (AID 720687)
Method in brief: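 HepG2 cells in MEM with 10% FBS, attached overnight at 37 C, were exposed to compound or DMSO for 1 hr at 37 C, 5% CO2. Blue fluorescence was read at 405/460 nm, with triamterene as reference fluorophore.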

[8] = target: Glucocorticoid receptor (Homo sapiens) (UniProt P04150); assay: qHTS assay to identify small molecule agonists of the glucocorticoid receptor (GR) signaling pathway (AID 720691; active = well fitted activation curve with a large enough effect in the signal ratio in the repeat runs, not every such curve was filed as active; the % refers to the signal ratio)
Glucocorticoid receptor (Homo sapiens), sequence (P04150 whole entry, looked up): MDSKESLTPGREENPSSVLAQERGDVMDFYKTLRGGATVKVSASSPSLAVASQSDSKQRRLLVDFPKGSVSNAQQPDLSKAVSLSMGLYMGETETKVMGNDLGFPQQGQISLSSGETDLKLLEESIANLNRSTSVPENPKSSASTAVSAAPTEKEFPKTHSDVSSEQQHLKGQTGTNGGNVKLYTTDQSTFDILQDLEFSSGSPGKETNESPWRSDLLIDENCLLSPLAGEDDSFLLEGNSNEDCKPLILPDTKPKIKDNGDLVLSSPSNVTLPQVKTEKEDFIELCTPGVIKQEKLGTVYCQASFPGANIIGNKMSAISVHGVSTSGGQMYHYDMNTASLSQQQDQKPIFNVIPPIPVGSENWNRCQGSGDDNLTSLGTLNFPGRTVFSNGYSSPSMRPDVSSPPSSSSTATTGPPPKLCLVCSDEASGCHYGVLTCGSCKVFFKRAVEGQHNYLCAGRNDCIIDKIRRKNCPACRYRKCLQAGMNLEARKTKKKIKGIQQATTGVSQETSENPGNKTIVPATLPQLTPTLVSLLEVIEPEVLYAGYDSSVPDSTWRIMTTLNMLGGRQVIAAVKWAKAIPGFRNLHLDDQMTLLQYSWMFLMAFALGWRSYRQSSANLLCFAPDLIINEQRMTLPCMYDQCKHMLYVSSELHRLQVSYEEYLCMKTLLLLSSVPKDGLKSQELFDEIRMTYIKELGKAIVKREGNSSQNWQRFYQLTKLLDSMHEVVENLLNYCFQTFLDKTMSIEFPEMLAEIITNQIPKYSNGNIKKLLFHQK
Method in brief: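 Measures GR pathway activation through a GRE-beta-lactamase reporter stably integrated in HeLa cells, with 18 h compound treatment at 37 C and fluorescence detection using a FRET substrate.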

[9] = target: Glucocorticoid receptor (Homo sapiens) (UniProt P04150); assay: qHTS assay to identify small molecule antagonists of the glucocorticoid receptor (GR) signaling pathway (AID 720692; active = well fitted inhibition curve with a large enough effect in the signal ratio in the repeat runs, not every such curve was filed as active; the % refers to the signal ratio; also: potency is read from the fitted curve at half-maximal effect)
Method in brief: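 Tox21 10K library screened in concentration-response for blockade of dexamethasone (5 nM final)-induced GRE-bla reporter activity in HeLa cells; 18 h treatment, fluorescence read.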

[10] = qHTS assay to test for compound auto fluorescence at 590 nm (red) in HEK293 cell free culture (AID 720683)
Method in brief: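 Cell-free wells of DMEM with 10% FBS received compound, and intrinsic fluorescence was read at excitation/emission 540/590 nm. Values expressed as equivalence to Rose Bengal sodium.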

Row | Structure (SMILES) | outcome [1] | Potency [2] | outcome [3] | outcome [4] | Potency [5] | outcome [6] | Potency [7] | Potency [8] | Potency [9] | outcome [10]
1 | CCN(CC)c1c([N+](=O)[O-])cc(C(F)(F)F)c(N)c1[N+](=O)[O-] | inactive | inactive | inactive | inactive | inactive | inactive | inactive | – | – | –
2 | C[C@H]1O[C@@H](O[C@H]2[C@@H](O)C[C@H](O[C@H]3[C@@H](O)C[C@H](O[C@H]4CC[C@@]5(C)[C@H](CC[C@@H]6[C@@H]5CC[C@]5(C)[C@@H](C7=CC(=O)OC7)CC[C@]65O)C4)O[C@@H]3C)O[C@@H]2C)C[C@H](O)[C@@H]1O | inactive | inactive | inactive | inactive | inactive | inactive | inactive | inactive | 0.425 µM (active) | –
3 | C[C@@H]1O[C@@H](O[C@H]2C[C@@H](O)[C@]3(CO)[C@H]4[C@H](O)C[C@]5(C)[C@@H](C6=CC(=O)OC6)CC[C@]5(O)[C@@H]4CC[C@]3(O)C2)[C@H](O)[C@H](O)[C@H]1O | inactive | inactive | inactive | inactive | inactive | inactive | inactive | – | 0.268 µM (active) | –
4 | CCCCCCCCCCCCCC[P+](CCCCCC)(CCCCCC)CCCCCC (tested in a mixture with another compound) | inactive | inactive | inactive | inactive | inactive | inactive | inactive | – | – | –
5 | O=[N+]([O-])c1cc([N+](=O)[O-])c2ccccc2c1 | inactive | inactive | inactive | inactive | inactive | inactive | inactive | inactive | – | –
6 | CCC[CH2][Sn]([CH2]CCC)([CH2]CCC)[O]C(=O)c1ccccc1 | inactive | – | inactive | inactive | inactive | inactive | inactive | – | – | inactive
7 | CC(=O)[O-].CC(=O)[O-].[Hg+2] | inactive | inactive | inactive | inactive | inactive | inactive | inactive | – | – | –
8 | CC1(c2ccc(Oc3ccccc3)cc2)OC(=O)N(Nc2ccccc2)C1=O (stereo not given) | inactive | – | inactive | inactive | inactive | inactive | inactive | – | – | inactive
9 | N#CCCSCCC#N | inactive | inactive | inactive | inactive | inactive | inactive | inactive | inactive | inactive | –
10 | Cn1cc(C2=C(c3cn(C4CCN(Cc5ccccn5)CC4)c4ccccc34)C(=O)NC2=O)c2ccccc21 | inactive | inactive | inactive | inactive | inactive | inactive | inactive | – | 1.34 µM (active) | –
11 | CCC(C)(C)C(=O)OC1=C(c2ccc(Cl)cc2Cl)C(=O)OC12CCCCC2 | inactive | inactive | inactive | inactive | inactive | inactive | inactive | – | – | –
12 | c1ccc(OCC2CO2)cc1 (stereo not given) | inactive | inactive | inactive | inactive | inactive | inactive | inactive | – | inactive | inactive
13 | CC(C)(C)C(O)/C(=C\c1ccc(Cl)cc1Cl)n1cncn1 (stereo not given) | inactive | inactive | inactive | inactive | inactive | inactive | inactive | inactive | 59.3 µM (active) | –
14 | CC(C)OC(=S)S | inactive | – | inactive | inactive | inactive | inactive | inactive | – | – | –
15 | COc1ccc(OC)c(CC(C)N)c1 (stereo not given) | inactive | – | inactive | inactive | inactive | inactive | inactive | – | – | inactive
16 | Fc1ccc(Oc2ccnc3cc(Cl)cc(Cl)c23)cc1 | inactive | – | inactive | inactive | inactive | inactive | inactive | – | – | inactive
17 | Cc1cc(C(C)(C)c2cc(C)c(O)c(C)c2)cc(C)c1O | inactive | – | inactive | inactive | inactive | inactive | inactive | – | 4.74 µM (active) | inactive
